Compound activity: PubChem, several laboratories
Cav3 T inh = human Cav3.2 channel inhibition, primary screen; O95180; 4% of 100,000 active; B-score at 10 µM; Cav3.2-expressing cells, Fluo-4 calcium fluorescence FDSS; stronger effect = lower value; AID 449739;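 active = single-dose well whose peak fluorescence ratio is a statistical outlier from its plate by either plate-standardised score or position-corrected B-score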
PLAP activator = human PLAP activation | 1.2% of 96,000 active | purified PLAP enzyme, luminescent substrate read-out; stronger effect = higher value | P05187 | activation fold at 20 µM; in the data active = activation fold above about 2
M1 antagonist = antagonists of rat M1 muscarinic receptor | P08482 | AID 628 | 3.4% of 64,000 active | CHO-M1 cells, Fluo-4 calcium, ACh EC80 antagonist mode; stronger effect = lower value | B-score at 10 µM;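 active = calcium fluorescence response, raw or row-and-column corrected B-score, differing from the plate sample mean either way at a set confidence level, mostly lower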
M1 ag = agonists of M1 muscarinic receptor; CHO-M1 cells, Fluo-4 calcium fluorescence, agonist mode; stronger effect = higher value; 3% of 64,000 active; B-score at 10 µM; AID 626;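 active = fluorescence rise, raw or as B-score row- and column-corrected plate score, outside the 99.7% band of its plate's samples, either direction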
Her2 expr inh = Her2 kinase expression inhibition. AID 645. HER2 level % of control, % at 10 µM. 0.69% of 65,000 active. P04626. SKBR-3 HER2 protein level, AlphaScreen, 18-24 h; stronger effect = lower value;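 active = HER2 level under 5% of the carrier-only control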;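 note: 100% = DMSO carrier and 0% = 500 nM PU-H71 HSP90 inhibitor; lower value means stronger loss of Her2 protein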
* hit, by the source's call; / = no result shown. In the library only some 7.9% were active in any assay of this set; here they are far more common.

SMILES | Cav3 T inh | PLAP activator | M1 antagonist | M1 ag | Her2 expr inh
CC(=O)Nc1ccc(S(=O)(=O)NNC(=O)COc2ccc(C(C)(C)C)cc2)cc1 | -2.5 | 0.9 | / | / | /
CCC1=Nc2cc(C(=O)NCCCOC)ccc2Sc2ccccc21 | -0.33 | 2* | / | / | /
CCC(C)(C)n1nnnc1C(c1cc2cc(C)cc(C)c2[nH]c1=O)N1CCN(Cc2ccc3c(c2)OCO3)CC1 (stereo not given) | / | 1.6 | / | / | /
CC(/C=N\NC(=O)Cn1c(C)nc2ccccc21)=C\c1ccccc1 | / | 0.9 | / | / | /
Cc1ccc(CSCCNC(=O)c2ccc(N(C)S(=O)(=O)c3ccccc3)cc2)cc1 | -5.6* | 1.4 | / | / | /
COC(=O)c1ccc(Nc2cc(C)nc3ncnn23)cc1 | 0.027 | 2.2* | 0.34 | 0.51 | 105
O=C(NCc1ccccc1)c1ccc2nc(-c3ccco3)c(-c3ccco3)nc2c1 | -0.29 | 1.4 | / | / | /
Cc1nn(C(C)C(=O)Nc2sc3c(c2C#N)CCCC3)c(C)c1[N+](=O)[O-] (stereo not given) | -3.3* | 0.9 | / | / | /
N#Cc1ccc(-c2ccco2)nc1SCc1ccccc1 | -0.0038 | 0.8 | / | / | -0.7*
O=C(NC1CCCC1)C(c1ccccc1)N(Cc1ccc2c(c1)OCO2)C(=O)Cc1cccs1 (stereo not given) | -5.9* | / | / | / | /
Cc1ccc(/C=C/C(O)=C2/C(=O)N(C)C3(C)CC2c2ccccc2O3)cc1 (stereo not given) | -2.4 | 1.2 | / | / | /
Cc1ccc(NC(=O)/C(=C\C=C\c2ccccc2)NC(=O)c2ccccc2)cc1 | -5.3* | 1 | / | / | /
CCCn1cc(S(=O)(=O)CC(=O)N2CCc3ccccc32)c2ccccc21 | -2.1 | 0.9 | 1.6 | 0 | 60
Cc1[nH]c2ccccc2c1C(=O)COC(=O)C1CCC(=O)N1 (stereo not given) | -0.58 | 1 | 0.095 | 0.082 | -21*
CC(=O)SCC(=O)N=c1sc2cc(F)ccc2n1C | -6.2* | 0.9 | -0.061 | 0.075 | 86
Cc1nc(SCC(=O)NCCc2ccc(Cl)cc2)nc(C)c1C | 0.028 | 0.9 | / | / | /
Cc1ccc(C)c2[nH]c(=O)c(CN(CCN3CCCC3)C(=O)Nc3cccc(Cl)c3)cc12 | -7.6* | 1.4 | -0.75 | -0.36 | 63
O=C1CCC(=O)N1c1nc2n(n1)C(c1ccccc1)C=C(c1ccc(Br)cc1)N2 (stereo not given) | / | 2* | -0.64 | 26* | 116
Cc1nn(-c2ccccc2)c(Cl)c1C(=O)NCC(=O)O | -1.4 | 1 | -0.086 | -1.5 | 95
O=C(C1CCCN(S(=O)(=O)c2ccc(Cl)cc2)C1)N(Cc1cccs1)C1CC1 (stereo not given) | -5.6* | 1 | -0.36 | -0.31 | 84
CCn1c2ccc(Cl)cc2c2nc3ccccc3nc21 | -0.46 | 1 | / | / | /
Cc1nn(Cc2ccc(Cl)cc2Cl)c(C)c1NC(=O)NC12CC3CC(CC(C3)C1)C2 | -4.2* | / | / | / | /
COc1ccc(-c2nnc(SC(C)C(=O)Nc3ccc4c(c3)OCCO4)o2)cc1 (stereo not given) | -0.73 | 2.1* | 0.52 | 0.22 | 113
Cc1nc(N)nc2c1CCCC2 | 0.37 | 1 | / | / | /
COc1ccccc1-c1cn(S(=O)(=O)c2ccc(F)cc2)nc1N | -2.4 | 0.9 | 0.13 | 0.96 | 67
SMILES | Cav3 T inh | PLAP activator | M1 antagonist | M1 ag | Her2 expr inh
Cc1cc2oc(=O)cc(CN3CCc4ccccc43)c2cc1Cl | -5.3* | 0.9 | -0.46 | 0.27 | 102
CCOC(=O)Cn1c(=N)n(Cc2ccccc2)c2ccccc21 | -0.71 | 0.9 | -0.35 | 0.41 | 128
CNC(=O)c1nc(C)c(C2(C)CC(c3cccc([N+](=O)[O-])c3)=NO2)s1 (stereo not given) | 0.16 | / | / | / | /
Cc1ccc(CN(C(=O)Cn2nnc3ccccc32)C(C(=O)NCc2ccco2)c2cccs2)cc1 (stereo not given) | -9.4* | 1.8 | -0.032 | -0.39 | 64
CCN(C(=O)CSc1nc2cc(C(=O)OC)ccc2c(=O)n1Cc1ccco1)c1cccc(C)c1 | -4.3* | 1.1 | -1.6 | -0.53 | 26
COc1cccc(NC(=O)CN2CCN(S(=O)(=O)c3ccc(C(C)C)cc3)CC2)c1 | -7.3* | 1.3 | 0.033 | -0.84 | 89
COc1cccc(NC(=O)c2ccc(CN3CCOCC3)cc2)c1 | 0.56 | 0.9 | 0.68 | -1 | 245
CC1(C)CC(=O)C2=C(C1)OC(=O)C2(NC(=O)c1cccs1)C(F)(F)F (stereo not given) | -2.5 | 1.1 | 0.12 | 0.0068 | -12*
COc1ccccc1OCCSc1nnnn1-c1ccc(C)cc1 | -5* | 1.1 | -0.2 | 0.82 | 82
Cc1ccc(CSCCNC(=O)c2ccc(Cl)c(S(=O)(=O)N3CCOCC3)c2)cc1 | -7.4* | 1.7 | / | / | /
CCN(CC)c1ccc2cc(-c3nc4ccccc4[nH]3)c(=O)oc2c1 | -7.3* | 0.9 | -21* | 419* | 90
c1ccc(-c2n[nH]c(-c3ccccc3)c2-c2nc3ccccc3[nH]2)cc1 | -5.2* | 1.8 | / | / | /
Cc1noc(C)c1CSc1nc2sc3c(c2c(=O)n1C)CCCC3 | -1.1 | 1.3 | / | / | /
Cc1ccc(C)c(N(CC(N)=O)S(C)(=O)=O)c1 | 1.3 | 0.8 | 2.1* | 0.067 | 97
O=C(CSc1nnnn1-c1ccc2c(c1)OCCO2)N1CCc2ccccc21 | -0.55 | 0.9 | 0.58 | -0.94 | 93
O=C(NCc1ccccc1)C(c1ccccc1)N(Cc1ccc2c(c1)OCO2)C(=O)Cc1cccs1 (stereo not given) | -1.9* | / | / | / | /
N#CC1=C(N)C(C#N)(C#N)C(c2cccnc2)C2CCCC=C12 (stereo not given) | -2.1 | 1.3 | 1.4 | 7.9* | 98
COc1ccccc1NS(=O)(=O)c1ccc(OC)c(OC)c1 | 1.7 | 1.2 | 0.37 | -0.13 | 95
Cc1ccc(NC(=O)N(Cc2ccc3c(c2)OCO3)Cc2cc3cc4c(cc3[nH]c2=O)OCCO4)cc1 | -0.83 | 0.9 | -0.32 | 0.63 | 82
O=C(CCCOc1ccccc1)N1CCN(c2ccccc2)CC1 | -4.3* | 1.3 | / | / | /
CN(C)/C=C(/C#N)C(=O)c1cccc(Oc2ccc(C(C)(C)C)cc2)c1 | -1.3 | 1.5 | / | / | /
CC(C)c1ccc(CN(C(=O)C2COc3ccccc3O2)C2CCS(=O)(=O)C2)cc1 (stereo not given) | -4.4* | 1.3 | / | / | /
S=c1[nH]nc(-c2cccnc2)n1Cc1ccccc1 | 0.44 | 0.9 | 0.098 | 0.031 | 131
N#Cc1c(N)sc2c1CCN(CCc1ccccc1)C2 | -0.4 | / | / | / | /
COC(=O)c1ccccc1S(=O)(=O)Nc1ccc(OC)nc1 | 0.28 | 1 | 0.19 | -0.35 | 103
SMILES | Cav3 T inh | PLAP activator | M1 antagonist | M1 ag | Her2 expr inh
CC(=O)CC(c1ccc([N+](=O)[O-])cc1)c1c(O)c2ccccc2oc1=O (stereo not given) | -0.24 | 1.2 | / | / | /
CNC(=S)NNC(=O)c1cccn(Cc2ccc(Cl)c(Cl)c2)c1=O | -0.35 | 1.9 | / | / | /
Nc1nc(Sc2ccc(C(F)(F)F)cc2[N+](=O)[O-])n[nH]1 | 0.68 | 2* | / | / | /
Cn1c(CN2CCOCC2)nnc1SCC(=O)NC1CCCCC1 | -0.72 | / | / | / | 95
Cc1nc2nc(-c3cccnc3)nn2c(C)c1Cl | 0.053 | 1 | -1.4 | 2 | 78
Cc1ccc(OCc2nc(C#N)c(N3CCN(Cc4ccccc4)CC3)o2)cc1 | -5.9* | 1.2 | -0.023 | 0.81 | 154
CSc1cccc(NC(=O)/C=C/c2ccccc2)c1 | -6.3* | 0.5 | / | / | /
O=C(N/N=C/c1ccc(Br)o1)/C(=C/c1ccc([N+](=O)[O-])cc1)NC(=O)c1ccccc1 | -4.9* | 1.4 | / | / | /
